# High-throughput results as filed in PubChem.
# The entries come from a sample that favours hits as a whole.
# GFP derepression – derepresses silenced GFP locus in mouse C127i cells | mouse C127i GFP locus derepression, cytometry, 30 h | Potency, µM (titrated, usually from 46.1 µM), without a hit: top-dose GFP derepression (activation) | hit rate 0.09% among 68,000; further: % of control where 0% means no effect
#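 Murine C127i mammary cells carrying a silenced, stably integrated CMV-driven GFP reporter were treated with compound for 30 hours at 37 C. After PBS washes, GFP-positive cells were counted by laser-scanning microplate cytometry.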
# ERK AVP inh – blocks ERK signaling stimulated by vasopressin; HEK293-V1b, vasopressin-stimulated pERK AlphaScreen; Potency, µM (top dose mostly 57.5 µM), for inactives: at the highest dose activity, negative = inhibition, usual class: inhibitors; hit rate 0.99% among 72,000; AID 995; further: potency means the concentration at half of the fitted maximal effect; on the % scale 0 is the no-effect control and ±100 the full control effect; nearly all actives have a fitted effect of over 55% in size
#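 Phosphorylated ERK1/2 detected via AlphaScreen bead proximity in lysates of V1b-expressing HEK293 cells given 25 nM vasopressin for 5 min after 30 min compound exposure (37 °C). AC50 from Hill equation; basal DMSO 0%, vasopressin 100%.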
# CRE Fsk mod – modulators of forskolin-stimulated CRE signaling in CHO cells; CHO CRE-bla reporter (cAMP response element driving beta-lactamase), forskolin EC10, beta-lactamase ratio; Potency, µM (top dose mostly 38.2 µM), for inactives: at the top dose activity change, negative = inhibition, actives largely listed as activators; hit rate 2.5% among 71,000; AID 662; active means well fitted activation curve with a large enough effect in the signal ratio, with a control signal flat, not every such curve was filed as active; inconclusive means small, poorly fitted or top-dose-only effect, or effect the other way, or a change in a side signal; the % refers to the signal ratio; further: potency means the concentration at half of the fitted maximal effect; % of control where 0% means no effect
#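 AC50 values, positive or negative, reflect shifts in EC10 NKH 477-induced CRE-bla reporter activity in CHO cells. Incubation lasted 3 h at 37 °C before CCF4 substrate (2 h, room temperature) and ratiometric 460/530 nm reading.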
# HBB splicing – modulators of hemoglobin beta chain splicing | HBB splicing reporter cell assay, activation; EGFP reporter with mutant IVS2-654 intron; response scale: normalised to 500 nM splice-correcting PNA | Potency, µM (series often up to 46.1 µM), without a hit: at the top dose activation, most hits filed as activators | hit rate 0.06% among 65,000; further: potency means the concentration at half of the fitted maximal effect; 0% is about no effect
#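 Compounds were applied for 2 days to HeLa EGFP-654 cells, 500/well in Optimem with 2% FCS. The reporter's EGFP is disrupted by mis-splicing of beta-globin intron IVS2-654. Readout: summed well GFP fluorescence from 488 nm laser scanning; reference was 500 nM antisense […] 654 PNA.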
# IkB sig inh – inhibitors of IkB signaling in ABC-DLBCL cells. ABC-DLBCL IkBa-CBG/CBR dual luciferase ratio, 4 h; response scale: scaled: untreated 0%, proteasome inhibitor 100%. Potency, µM (series often up to 57.1 µM), inactives show top-dose IkBa stabilization activation. hit rate 0.04% among 110,000. AID 445; active means well fitted curve in the direction sought with a large enough effect in the signal ratio, not every such curve was filed as active; inconclusive means small, poorly fitted or top-dose-only effect, or a change in a side signal; the % refers to the signal ratio;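 further: potency means the concentration at half of the fitted maximal effect; the direction sought is a rising ratio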
#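 In this assay, an IκBα–CBG68 fusion accumulates when IKK-driven degradation is blocked; native CBR normalizes for cell number. OCI-Ly3 cells were treated 4 h with compound and doxycycline, then green and red light read after Chroma-Glo addition.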
# * marks the source's active call; other numbers are inactive results; ? = inconclusive; nt = no result shown; [ ] = remark or other dose. Unless noted, the call rests on the fitted dose curve; in most records, active means well fitted curve in the direction sought with a large enough effect; inconclusive means small, poorly fitted or top-dose-only effect, or another doubt; inactive means no such curve, though single readings can be large; an effect the other way counts as inactive or inconclusive.
SMILES,GFP derepression,ERK AVP inh,CRE Fsk mod,HBB splicing,IkB sig inh
O=S(=O)(Nc1cccc2ncccc12)c1cccs1,2%,10%,?,-1%,?
COc1ccc2[nH]c(O)c(NC(C)=O)c2c1,9%,?,0.4µM*,-2%,-1%
O=C(c1cc(-n2cnnc2)ccc1Cl)N1CCN(c2nc(-c3ccccc3)cs2)CC1,-2%,25µM*,27%,-1%,?
O=C(O)C1CC(=O)N(Cc2ccccc2)C1 (configuration not stated),-3%,-13%,?,4%,2%
COc1cccc(Cn2c(=O)c(C)nc3cnc(N4CCOCC4)nc32)c1,-3%[9.22 µM],-28%,3.2µM*,1%,-1%[11.4 µM]
CSc1nc(N2CCOCC2)c2ccccc2n1,1%,-15%,10µM*,3%[0.369 µM],-2%
CN(Cc1c(O)ccc2c1oc(=O)c1ccccc12)C1CCCCC1,2%[20.6 µM],nt,nt,nt,nt
O=S1(=O)c2ccccc2N(Cc2ccccc2F)c2ccccc21,nt,nt,nt,nt,-2%
CCN(CC)c1ccc2cc(-c3nc4ccccc4n3C)c(=O)oc2c1,10µM*,2%,?,?,1%
Cn1c(=O)c(-c2ccc(F)cc2)nc2cnc(OCc3ccccc3)nc21,8%[9.22 µM],-16%,13µM*,-2%,0%[11.4 µM]
CCOC(=O)c1cc(-c2ccncc2)nc2c1c(C)nn2-c1ccccn1,-1%,-12%,3.2µM*,0%[57.5 µM],1%
COc1ncc2nc(CCc3ccccc3)c(=O)n(Cc3cccs3)c2n1,5%[9.22 µM],16%,13µM*,0%,4%[11.4 µM]
CC1CCC2C(=O)N3C(CCC(C)C3c3ccccc3Br)C(=O)N2C1c1ccc(C#CCN(C)C)cc1 (configuration not stated),nt,18%[11.5 µM],nt,2%[9.22 µM],nt
CCOc1ccc(CCn2c3c(c(=O)[nH]c2=O)C(NC(=O)c2ccccc2)(C(F)(F)F)C(=O)N3)cc1OCC (configuration not stated),nt,nt,nt,nt,-1%
Nc1cc(S(N)(=O)=O)ccc1SSc1ccc(S(N)(=O)=O)cc1N,7%[9.22 µM],-3%[11.5 µM],24%[7.6 µM],1%[9.22 µM],-1%[11.4 µM]
C#CCSc1nc(-c2cccs2)ccc1C#N,-1%,17%,7.9µM*,3%,-1%
Cc1nn(-c2ccccc2)c2sc(C(=O)N3CCc4ccccc4C3)cc12,0%,-11%,4µM*,0%[57.5 µM],?
O=C(CSc1n[nH]c(-c2ccccc2)n1)c1ccccc1,nt,nt,-6%,0%,1%
Nc1c(C(=O)NC2CCCC2)c2nc3ccccc3nc2n1N,4%,-31%,13µM*,4%[0.369 µM],?
NCCSCCC(=O)O,0%[9.22 µM],-11%[11.5 µM],2%[7.6 µM],2%[9.22 µM],-1%[11.4 µM]
CCOc1ccc(C2=Nn3c(nnc3-c3cccnc3)SC2)cc1,6%[20.6 µM],nt,nt,nt,nt
COc1ccc(C(=O)N2CCC3(CCCN(C(=O)NC(C)C)C3)CC2)cc1,7%[9.22 µM],3%,-6%,2%,0%[11.4 µM]
COc1ccc(OC)c(Nc2cc(-c3ccccc3)nc(N)n2)c1,2%,10µM*,?,-5%,?
COC(=O)[C@H]1[C@@H]2C[C@H]3c4[nH]c5ccccc5c4CCN3C[C@@H]2CC[C@@H]1O,2%[9.22 µM],nt,-10%,nt,0%[11.4 µM]
CCOC(=O)C1CCN(C(=O)c2cc3c(-c4ccc(OC)c(OC)c4)nn(C)c3s2)CC1,-5%,?,2.5µM*,0%,-1%
SMILES,GFP derepression,ERK AVP inh,CRE Fsk mod,HBB splicing,IkB sig inh
COc1ccccc1NC(=O)C1(C)Cc2ccccc2C(=O)O1 (configuration not stated),nt,28%,14%,-1%,8%
Clc1nc(NCCc2ccccc2)c2ncn(-c3ccccc3)c2n1,9%[9.22 µM],nt,16%[7.6 µM],-2%[9.22 µM],1%[11.4 µM]
CC(=O)N1c2ccccc2CC1C(=O)N1CCN(c2ccccc2)CC1 (configuration not stated),nt,nt,nt,nt,2%
COc1ccc(CNCc2c(C(=O)O)c(C)n(Cc3ccc(Cl)cc3)c2C)c(OC)c1,nt,nt,nt,nt,1%
O=C(c1cccc(C(=O)N2CCN(c3ccccc3F)CC2)c1)N1CCN(c2ccccc2F)CC1,-2%,16µM*,?,0%[0.0738 µM],?
CCOc1ccc(-c2cc(CCCC(=O)Nc3cccc(OC)c3)no2)cc1,nt,?,?,0%,3.2µM*
CC(C)(C)[C@@]1(O)CCN2C[C@@H]3c4ccccc4CCc4cccc(c43)[C@@H]2C1,2%,13%,?,2%,4%
CCOC(=O)c1c(NC(=O)Cc2cccs2)sc(C(=O)N2CCCCC2)c1C,-3%,?,2µM*,0%,-2%
CCOC(=O)c1noc2ncnc(Nc3ccc(F)cc3F)c12,nt,nt,nt,nt,0%
COc1ccc(-c2c3c(=O)n(C)c(=O)n(C)c3cn2C2CCCCC2)cc1,0%,16µM*,8%,0%,3%
CCC(C)Sc1nc2c(c(=O)[nH]c(=O)n2C)n1Cc1ccc(Cl)cc1 (configuration not stated),-1%,24%,7.9µM*,nt,1%
C=CCN1C(=O)/C(=C2/Sc3ccccc3N2CCCS(=O)(=O)O)SC1=S,-1%,-23%,24%,-2%,1%
COc1cccc(-c2nc(NCc3cccs3)c3ccccc3n2)c1,-1%[9.22 µM],32µM*,?,0%,4%[11.4 µM]
CCn1cc(C(=O)Nc2cccc(NC(C)=O)c2)c2cc(OC)c(OC)cc2c1=O,0%,-28%,?,2%,0%
Cc1ccc2nc(CSc3nnc(-c4ccco4)o3)cc(=O)n2c1,-1%,?,?,-1%,0%
COc1ccc(CNc2ncnc3ccc(-c4ccccc4C#N)cc23)c(OC)c1,-5%[9.22 µM],-14%,3.2µM*,1%,4%[11.4 µM]
CC(=O)N1CCc2cc(S(=O)(=O)CCC(=O)N3CCN(c4cccc(C)c4C)CC3)ccc21,nt,nt,nt,nt,-1%
COc1ccc(NS(=O)(=O)c2cc3[nH]c(=O)c(=O)[nH]c3cc2C)cc1OC,nt,nt,nt,nt,0%
c1ccc2[nH]c(CSc3nnc(-c4ccncc4)o3)nc2c1,0%,-2%,4µM*,2%,5%
COCCn1c(SCC(=O)c2ccc(C)cc2C)nc2cc(C(=O)NC3CCCC3)ccc2c1=O,nt,nt,nt,nt,0%
CCC(=O)Nc1sc(C(=O)OC)c(C)c1C(=O)OC,-4%,-16%,15%,2%,1%
CN(C)c1nc(-c2ccoc2)nc2ccccc12,-1%[9.22 µM],-10%,13µM*,-1%,-2%[11.4 µM]
Cc1c2c(nc3c(C(=O)NC4CC4)cnn13)CCCC2,0%,-15%,13µM*,0%,-3%
Cc1nc2ccccc2c2oc(C(=O)NC3CC3)cc12,0%,?,7.9µM*,1%,-7%
